# DRD3 antagonist = blocks the human D3 dopamine receptor; P35462; D3R cells, DiscoveRx beta-arrestin luminescence, antagonist mode; hits give low values; max response, negative = inhibition, %; hit rate 2.5% among 360,000; AID 652054; in the data active means max response below about -50%; inconclusive means no clear call, values can overlap the other calls; further: on the % scale 0 is the no-effect control and ±100 the full control effect
# Target sequence (P35462 whole entry, looked up): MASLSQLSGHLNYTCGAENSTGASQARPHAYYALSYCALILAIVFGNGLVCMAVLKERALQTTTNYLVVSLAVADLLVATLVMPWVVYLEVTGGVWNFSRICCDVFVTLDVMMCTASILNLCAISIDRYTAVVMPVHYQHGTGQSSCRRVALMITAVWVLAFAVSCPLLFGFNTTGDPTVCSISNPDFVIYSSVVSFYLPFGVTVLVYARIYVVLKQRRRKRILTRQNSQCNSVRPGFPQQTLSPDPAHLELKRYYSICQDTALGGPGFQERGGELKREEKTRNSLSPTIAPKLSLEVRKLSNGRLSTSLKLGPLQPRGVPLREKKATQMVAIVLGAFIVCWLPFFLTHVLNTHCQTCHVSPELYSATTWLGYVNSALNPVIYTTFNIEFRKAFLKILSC
#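 Cells plated overnight at 1500 cells/well, then exposed to library compounds with dopamine controls for 90 minutes at 37 degrees C. DiscoveRx reagent added for 30–60 minutes at room temperature; luminescence read, quantitative HTS format.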
# PI4K2A inh = PI4K2A (human) kinase inhibition | purified PI4K2A, ADP-Glo luminescence, 1 h; hits give low values | activity change, negative = inhibition, % at 76.9 µM | hit rate 0.13% among 420,000; in the data active means activity change below about -50%; inconclusive means mostly about -30% to -49%;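 further: -100% = wells without enzyme as full effect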
#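 In this quantitative HTS, ADP production by PI4K2A was quantified luminescently after 1 h at ambient temperature; 100 microM adenosine served as plate-quality control.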
# DRD3 agonist = D3 dopamine receptor (human) agonism. D3R DiscoveRx beta-arrestin cells, luminescence, 90 min. P35462. hit rate 0.58% among 410,000. max activation, %; in the data active means max activation above about 30%; further: 0% is about no effect
#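 Cells at 1500/well, incubated overnight, then treated with pinned compounds (dopamine as control) for 90 min at 37 degrees C. DiscoveRx reagent added for 30 - 60 minutes at room temperature; luminescence read.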
# LDHA inh = blocks human lactate dehydrogenase A; P00338; hit rate 0.15% among 480,000; activity change, % (values are at about 110 or 230 µM); AID 1347041; purified LDHA, NADH/diaphorase-resazurin fluorescence; hits give low values; in the data active means activity change below about -30%; inconclusive means mostly about -25% to -30%;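 further: plate controls were DMSO wells for no effect and wells without enzyme for full effect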
#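 Remaining NADH was detected by diaphorase (0.133 mg/mL) converting 37 µM resazurin to fluorescent resorufin, read at 0 and 20 minutes. The preceding 5-minute room-temperature reaction used 2 nM LDHA, 0.2 mM sodium pyruvate and 0.06 mM NADH at pH 7.4.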
# PI5P4K alpha inh = PI5P4K alpha (human) kinase inhibition; hit rate 1.2% among 330,000; P48426; max response, %; PI5P4Kalpha enzyme, ADP-Glo luminescence, 60 min; hits give low values; active means max response of -50% or lower; inconclusive means between -30% and -50%; inactive means -30% or higher; further: value at the top dose of about 77 µM; on the % scale 0 is the no-effect control and ±100 the full control effect
#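 qHTS, 1536-well: enzyme/substrate mix, compound by pin tool, 5 microM ATP final; RT 60 min; ADP-Glo reagents 1 (45 min) then 2 (30 min); luminescence.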
# * = called active by the depositor; ? = inconclusive; nt = no result given; ! = not confirmed by another sample. The list is not random: actives were taken first. Their share in the collection is about 3.3%.
SMILES,DRD3 antagonist,PI4K2A inh,DRD3 agonist,LDHA inh,PI5P4K alpha inh
CC(=O)NC1CC2CCCC(C1)N2CC(=O)NCc1ccc(F)cc1 (stereo not given),22,-1,-2,-14,2
CC(C)C[C@@H](CSc1ccc(Br)cc1)N1CCN(CCc2ccccc2)CCC1=O,?,1,-20,1,0
COC(=O)COc1ccc(C2Nc3c(Cl)ccc(C(=O)O)c3C3C=CCC32)cc1 (stereo not given),8,-10,3,21,-57*
C=CCc1ccc(OCCCCN2CC(C)OC(C)C2)c(OC)c1 (stereo not given),-69*,9,-6,-14,-1
Cc1sc2c(c1C)c(=O)n(-c1ccc(Cl)cc1)c(=O)n2Cc1cc(=O)n2ccccc2n1,-55*,1,3,-3,-3
Cc1cccc(-c2nc(-c3ccc(F)cc3)no2)c1,nt,nt,nt,9,nt
O=C(Cn1c(-c2cccs2)cc2ccccc21)NCCCN1CCN(c2ccc(F)cc2)CC1,nt,2,-4,-1,nt
CNc1ccc(/C=C(\C#N)c2ccccn2)cc1[N+](=O)[O-],13,0,0,-4,-15
O=C(OCc1cn([C@@H]2CN(C(=O)C3CCCCC3)[C@@H](c3ccc(Cl)cc3)C[C@H]2O)nn1)c1ccccc1,-6,-1,4,-35*,2
Cc1ccc2[nH]nc(C(=O)N3CCCC(C(=O)c4ccc(Cl)cc4)C3)c2c1 (stereo not given),33,-2,34*,2,10
Clc1ccccc1COc1ccc2ccccc2c1CNCc1cccnc1,nt,nt,nt,2,nt
CCOC(=O)c1c(/N=C/c2cccc([N+](=O)[O-])c2O)sc(C)c1C,-102*,-7,-12,19,-69*
N#CCN(Cc1ccc(C(F)(F)F)cc1)C1CC1,nt,nt,nt,-2,nt
COc1ccc(CN2CN3Cc4cc(OC)ccc4C3CS2(=O)=O)cc1 (stereo not given),nt,1,nt,nt,nt
COc1cc(OC)c(OC)cc1CN1CCN(Cc2ccc(SC)cc2)CC1,-26,-1,-8,-30*,-4
Oc1c(Cl)cc(Cl)cc1C=Nc1ccc(Br)cc1,37,-4,-16,1,-55*
COCCNC(=S)N(C)[C@H]1C[C@H]2c3cc(-c4ccccc4)ccc3CCN2C(=O)[C@H]1[C@H](C)O,1,-6,4,-32*,0
COCCn1c(SCC(=O)Nc2cccc(C)c2C)nc2c(oc3ccccc32)c1=O,nt,-66*,-1,-2,nt
COC1=C/C(=C/c2c(N)n3nc(CC(=O)N4CCCC4)sc3nc2=O)C=CC1=O,-30,1,6,-4,-56*
Cc1ccc(Oc2nc3c(c(=O)n(Cc4ccccc4)c(=O)n3C)n2C)cc1C,nt,-2,35*,5,nt
COC(=O)c1ccsc1NC(=O)CCS(=O)(=O)c1ccccc1,10,5,2,-1,0
CCc1ccc2c(CN3CCC(C(=O)OC)CC3)cc(=O)oc2c1,50,2,100*,-7,-2
Cc1cccc(/C=C(\C#N)c2nc3ccccc3c(=O)[nH]2)c1,nt,0,34*,-7,nt
Cc1ccc(-c2cc(-c3nnc(SCC(=O)N4c5ccccc5Sc5ccccc54)n3N)[nH]n2)cc1,nt,0,nt,nt,nt
ClCC(Cl)C[n+]1cccc2ccccc21 (stereo not given),nt,nt,nt,-47*,nt
SMILES,DRD3 antagonist,PI4K2A inh,DRD3 agonist,LDHA inh,PI5P4K alpha inh
CC1=Nn2c(nnc2-c2n[nH]c3c2CCC3)SC1,-2,-4,2,-2,2
CCC(C)c1ccc(-c2c(C)sc(N)c2C#N)cc1 (stereo not given),nt,nt,nt,12,nt
CC(=O)Nc1nnc(SCc2ccc(F)cc2)s1,-5,0,-2,-6,nt
C/C=C/C(=O)OCc1nc2c(c(=O)[nH]c(=O)n2CCCC)n1CC,nt,nt,nt,1,nt
Cc1ccc(SCC(=O)NNC(=O)c2ccccc2)cc1C,-70*,8,-16,-3,0
O=C(O)c1ccc(Cl)c(S(=O)(=O)Nc2ccccc2C(=O)Nc2ccc(Cl)cc2)c1,-19,-5,-13,-38*,-13
O=C(C[n+]1cccc(CNC(=O)c2ccc(OC(F)F)cc2)c1)Nc1ccc(F)cc1,-28,-1,-12,-5,22
CCCCC1CCC(c2nc3ccccc3[nH]2)CC1 (stereo not given),nt,nt,nt,78,nt
CCN(C(=O)CN1C(=O)CN(C)C1=O)c1cccc2ccccc12,1,1,3,-9,-2
O=C(Nc1cc(F)ccc1F)c1nn(-c2ccccc2)c(=O)c2ccccc12,nt,nt,nt,-11,nt

# Screening results as filed in PubChem.
